Consider 40 compounds from PubChem BioAssay.

A number with no mark means an inactive call. How the calls were made is not given here.

Chain of Pantothenate synthetase (Mycobacterium tuberculosis (strain ATCC 25618 / H37Rv)) (P9WIL5 whole entry, looked up): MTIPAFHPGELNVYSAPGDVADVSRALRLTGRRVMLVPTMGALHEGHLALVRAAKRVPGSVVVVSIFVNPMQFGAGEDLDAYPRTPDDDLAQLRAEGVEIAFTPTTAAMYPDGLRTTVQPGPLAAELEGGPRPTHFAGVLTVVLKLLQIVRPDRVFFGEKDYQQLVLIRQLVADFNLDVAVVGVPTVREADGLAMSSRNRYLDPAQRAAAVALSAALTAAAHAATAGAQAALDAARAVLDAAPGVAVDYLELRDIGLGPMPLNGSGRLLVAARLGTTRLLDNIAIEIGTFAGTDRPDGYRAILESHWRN

This assay has as its target Pantothenate synthetase (Mycobacterium tuberculosis (strain ATCC 25618 / H37Rv)) (UniProt P9WIL5). Kind of assay: Coupled enzyme confirmation of inhibitors against recombinant Mtb PanC (AID 375).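 Further: 0% = full reaction with vehicle and 100% = no enzyme background.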 Particulars: coupled enzyme assay; at 10 µM, active compounds read high.
For the compound `Cn1c(SCc2nc3ccccc3c(=O)[nH]2)nnc1-c1ccco1`, the inhibition (in general, the share of the control response that was lost under treatment) is 13%.
Turning to `N#CC1=C(N)Oc2cc(O)ccc2C1C1CCCCC1` (stereo not given), the inhibition was 0%.
Take `Cc1ccc(S(=O)(=O)Cn2nnnc2CN(Cc2ccco2)Cc2cccs2)cc1`: the inhibition is 0%.
Then `O=C(c1ccc(Br)o1)N(Cc1ccccc1)c1ccccn1`, with 3%; and `CCCOc1ccc(N2CC(C(=O)Nc3ccc4c(c3)OCO4)CC2=O)cc1` (stereo not given), with 6%.
Consider `c1ccc(-c2nnc(CSc3nncs3)o2)cc1`, for which the inhibition was 0%.
On to `CN(C)CCCN1c2ccccc2Sc2ccc(Cl)cc21`, for which the inhibition is 0%.
Take `CCOC(=O)c1nnc(-c2ccccc2)o1`: the inhibition was 2%.
With `Nc1c(C(=O)NCc2ccco2)nnn1Cc1ccccc1`, the inhibition was 2%.
On to `O=C(NC12CC3CC(CC(C3)C1)C2)c1cncc(O)c1`, for which the inhibition was 2%.
Regarding `CC(=O)N1CCC2(CC1)CC(=O)c1cc(OCC(=O)NCc3ccc(C)cc3)ccc1O2`, the inhibition is 3%.
As for `COC(=O)CN(c1nc(C)c(Cl)c(OC)n1)S(=O)(=O)c1ccc(C)cc1`, the figure is 0%.
Then `CCOC(=O)Cn1c(=O)c(-c2ccccc2N)nc2ccccc21`, with 3%; and `O=C(Nc1ccc(Cl)cc1)N1CCSCC1`, with 1%; and `CCOC(=O)CSc1nnc(CNC(=O)c2ccc(OC)c(OC)c2)n1C`, with 0%.
As to `COCCNC(=O)C(c1ccncc1)N(C(=O)Cn1nnc2ccccc21)c1ccc(OC)cc1` (stereo not given), the inhibition is 0%.
`COCC(=O)N(c1ccc(C(C)C)cc1)C1C=CS(=O)(=O)C1` (stereo not given): the inhibition is 0%.
As for `CCOC(=O)Nc1ccc2c(c1)N(C(=O)OCCN(C)C)c1ccccc1CC2`, the inhibition was 3%.
As to `CCC(=O)Nc1cc(C)c(NC(=O)C23CC4CC(CC(C4)C2)C3)cn1`, the inhibition is 5%.
As for `CCOc1ccccc1N1CCN(C(=O)c2ccncc2)CC1`, the inhibition is 0%.
As to `O=C(NCCCN1CCCC1=O)C1CCN(S(=O)(=O)N2CCOCC2)CC1`, the inhibition is 0%.
Then `Cc1n[nH]c(C)c1S(=O)(=O)Nc1ccc2c(c1)OCCO2`, with 0%.
Regarding `Cc1ccc(CN2C(=O)CCC2C(=O)NCCCN2CCC(C)CC2)cc1` (stereo not given), the inhibition was 8%.
As for `CC(=O)OC1CSc2nc3ccccc3n2C1` (stereo not given), the figure is 0%.
In the case of `CCc1ccccc1OCCCCN1CCCC1`, the inhibition was 0%.
As for `COc1cccc(CNC(=O)CCn2c(=O)oc3ccccc32)c1`, the figure is 0%; as for `COc1ccc(NC(=O)CSc2nc3c(c(=O)n2-c2ccccc2OC)SCC3)cc1`, 3%.
For `Cc1cc(C(=O)O)ccc1-n1c(C)ccc1C`, the inhibition is 6%.
`COc1ccc(N2CCN(Cc3nc(-c4ccc(Cl)cc4Cl)no3)CC2)cc1`: the inhibition is 6%.
`COc1ccccc1NC(=O)CC(NCc1ccccc1)C(=O)O` (stereo not given): the inhibition was 5%.
Consider `Cc1nc(-c2ccccc2)sc1C(N)=O`, for which the inhibition was 0%.
Turning to `O=C(NS(=O)(=O)c1ccc(NC(=O)C2CCCO2)cc1)c1ccccc1` (stereo not given), the inhibition is 0%.
For `COc1ccccc1CC1(C)NC(=O)N(CC(=O)Nc2cc(C)on2)C1=O` (stereo not given), the inhibition is 1%.
For the compound `COc1ccc(C(=O)Oc2c(CN3CCOCC3)cc(Cl)c3cccnc23)cc1OC`, the inhibition was 0%.
Take `O=C(c1ccc2c(c1)c(=O)oc1ccccc12)N1CCCCC1`: the inhibition is 6%.
`O=C(OCc1ccc2c(c1)OCO2)c1ccc(S(=O)(=O)N2CCCCC2)cc1`: the inhibition was 0%.
Turning to `COc1ccc(C2(C(=O)Nc3c(C)n(C)n(-c4ccccc4)c3=O)CCCC2)cc1OC`, the inhibition was 1%.
For `CCOC(=O)C(CC)Sc1ncnc2nc[nH]c12` (stereo not given), the inhibition is 0%.
Then `COC(=O)c1ccc(NC(=O)C(C)N2C(=O)c3ccccc3C2=O)cc1` (stereo not given), with 8%; and `Cc1ccc(C2N(c3ccc(Cl)c(Cl)c3)C(=O)C3CCCN32)o1` (stereo not given), with 6%.
